Compounds with a hit are over-represented: about 9.9% of the library has one in this group of screens.
KB-V1 MDR tox: qHTS assay for MDR1-selective chemotherapeutics: Primary screen using the drug-selected MDR subline cells KB-V1. Potency, µM (highest dose often 46.1 µM), actives largely listed as cytotoxic. KB-V1 MDR cells viability, CellTiter-Glo, 72 h. actives 3.4% (n = 400,000). AID 1347076, 2019; note: potency is the fitted concentration of half-maximal effect; % is set by controls: 0 for no effect and ±100 for the full control effect; nearly all actives have a fitted effect of over 60% in size
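Readout: CellTiter-Glo luminescence, 10 min after addition. Cells: KB-V1 MDR subline, 72 h at 37 degrees C with compound. Analysis: corrected, normalized data fitted to concentration-effect curves.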
MCF10A rereplic: A quantitative high throughput screen for small molecules that induce DNA re-replication in MCF 10a normal breast cells. Potency, µM (highest dose often 46.1 µM), without a hit: top-dose activity, positive = re-replication, usual class: activators. actives 2.9% (n = 350,000). MCF 10A DNA re-replication, Hoechst nuclear intensity, 48 h; note: potency is the fitted concentration of half-maximal effect; % of control where 0% means no effect; nearly all actives have a fitted effect of over 50% in size
KB-3-1 tox: qHTS assay for MDR1-selective chemotherapeutics: Primary screen using the parental adenocarcinoma cell KB-3-1 | KB-3-1 viability, CellTiter-Glo ATP luminescence, 72 h | Potency, µM (highest dose often 46.1 µM), hits mostly cytotoxic | actives 1.4% (n = 400,000) | AID 1347075, 2019; note: potency is the fitted concentration of half-maximal effect; % is set by controls: 0 for no effect and ±100 for the full control effect; nearly all actives have a fitted effect of over 60% in size
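Screening of KB-3-1 cells (DMEM, 10% FBS, phenol-red free) ran from lowest to highest compound concentration; after 72 h at 37 °C viability was read luminescently and curves fitted.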
SW480 rereplic: A quantitative high throughput screen for small molecules that induce DNA re-replication in SW480 colon adenocarcinoma cells; SW480 DNA re-replication, Hoechst DNA content imaging, 48 h; Potency, µM (top dose mostly 46.1 µM), without a hit: top-dose re-replication activation, actives largely listed as activators; actives 1.8% (n = 340,000); note: potency is the fitted concentration of half-maximal effect; % of control where 0% means no effect; nearly all actives have a fitted effect of over 55% in size
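First, 250 cells per well were seeded. Next, compound or vehicle (23 nL) was pinned in, plates sat 48 hr at 37 C. Finally Hoechst was added for 40 min before fluorescence scanning.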
IL-1B inflam inh: qHTS for Inhibitors of Inflammasome Signaling: IL-1-beta AlphaLISA Primary Screen; THP-1 LPS/ATP IL-1B secretion, AlphaLISA, 16 h; active compounds read low; activity change, % at 57.5 µM; actives 4.7% (n = 360,000); AID 743279, 2014; in the data active = activity change below about -50%; inconclusive = mostly about -30% to -49%; note: % is set by controls: 0 for no effect and ±100 for the full control effect
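Secreted IL-1B measured by AlphaLISA bead assay after 16 h compound exposure of THP-1 cells; compounds (final up to 57.5 uM) added 1 h before LPS (250 ng/mL) and ATP (1.25 mM) stimulation; lower signal means less secretion.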
* hit, by the source's call; i = inactive; ? = inconclusive; · = no result shown; ! = a repeat was not active. Unless noted, calls come from the whole dose curve; as a rule, active = well fitted curve in the direction sought with a large enough effect; inconclusive = small, poorly fitted or top-dose-only effect, or another doubt; inactive = no such curve, though single readings can be large; an effect the other way counts as inactive or inconclusive.

SMILES | KB-V1 MDR tox | MCF10A rereplic | KB-3-1 tox | SW480 rereplic | IL-1B inflam inh
COc1cccc(/C=N/Nc2ncnc(Cl)c2N)c1O | ? | ? | ? | ? | 14
CCn1ncc(Br)c1C(=O)Nc1ccc(C(C)C)cc1 | i | ? | i | ? | -85*
Cc1ccc(N/N=C(\Cc2nc3ccccc3[nH]2)c2ccccc2)cc1 | 3.7µM* | ? | 1.2µM* | 1.8µM* | 0
COc1cc2nc(C3CCC3)nc(N3CCN(c4ccccc4OC)CC3)c2cc1OC | 7.3µM* | ? | i | ? | -25
CC(C)c1ccccc1NC(=O)COC(=O)C1(C)CC1(Cl)Cl (stereo not drawn) | i | -2% | i | -11% | -9
O=C(NC(=S)NCCCN1CCOCC1)c1cccc2ccccc12 | ? | 0% | i | 0% | -6
CN(Cc1ccccc1)C(=O)c1cc(-c2cccc(Cl)c2)on1 | i | · | i | · | ·
CCOC(=O)c1c(C)[nH]c(C)c1S(=O)(=O)NCC(=O)N(C)c1ccc(C)c(C)c1 | i | · | i | · | ·
COc1ccc(N(C(=O)c2snc(C(N)=O)c2N)C(C(=O)NCc2ccccc2)c2ccc(F)cc2)c(OC)c1 (stereo not drawn) | i | ? | i | ? | ?
O/N=C/c1ccc(OCc2ccccc2)c(Br)c1 | 12µM* | 26µM* | ? | ? | ?
Cc1cc(C)c2nc(Nc3nc(-c4ccccc4)cc(=O)[nH]3)nc(C)c2c1 | ? | ? | i | 5% | ?
Cn1nnnc1Sc1ncnc2scc(-c3cccc(Br)c3)c12 | 18µM* | ? | 7.3µM* | ? | ·
N#Cc1ccccc1OCC(=O)Nc1ccccc1C(=O)NC1CC1 | i | -9% | i | 7% | -1
Cc1cc(-n2cnnn2)cc(C)c1S(=O)(=O)NCCOc1ccccc1 | i | -3% | i | 6% | -1
COc1nc(-c2ccccc2)nc(-c2ccccc2)c1C | i | 23µM* | i | 6% | -2
CC(Oc1ccc(F)cc1)C(=O)Nc1cc(S(=O)(=O)N2CCCCC2)ccc1N1CCN(C)CC1 (stereo not drawn) | i | 14% | i | -3% | ?
COc1ccc(C2=CC(=O)CC(c3ccc(OC)cc3)C2)cc1 (stereo not drawn) | i | 9% | ? | ? | -24
O=C(CSc1cn[nH]n1)Nc1ccccc1C(=O)O | i | -3% | i | -11% | 15
CCCCNc1c(-c2ccc(SC(C)CC)cc2)nc2ccccn12 (stereo not drawn) | 13µM*! | ? | 18µM*! | ? | 0
COC(=O)c1ccc(Cn2cc(/C=C\[N+](=O)[O-])c3ccccc32)o1 | i | ? | ? | ? | -102*
COc1ccc(-c2cccc(C3CC=CC4C3C(=O)N(Cc3ccccc3)C4c3ccc(OC)c(Cl)c3)c2)cc1 (stereo not drawn) | i | 13% | i | -1% | 33
COc1cccc(NC(=O)Nc2nc(SC(C)(C)C)ns2)c1 | ? | ? | ? | -11% | -73*
COc1ccc(CN(CC(=O)NC2CCCC2)C(=O)c2ccc(-c3ccccc3)[nH]2)cc1 | ? | 2% | ? | 3% | -68*
COc1ccccc1C(=O)NC(=O)CSc1nncn1C(C)C | i | -3% | i | -26% | 4
COC(=O)c1ccccc1S(=O)(=O)Nc1cc(=O)c2ccccc2[nH]1 | i | · | i | · | ·
CCc1ccccc1NC(=O)CN(C)Cc1nc(N)nc(Nc2ccccc2C)n1 | 3.3µM* | 4% | i | 6% | 5
Cc1ccc(-c2csc(NCCn3c(-c4ccncc4)nc4cc(C(F)(F)F)ccc43)n2)cc1 | i | ? | ? | 2% | ?
CCOC(=O)CCCCC(=O)c1[nH]c(=O)[nH]c1CSc1nc(-c2ccccc2)c(C#N)c(=O)[nH]1 | i | ? | i | ? | -66*

High-throughput results: PubChem, National Center for Advancing Translational Sciences (NCATS)
